“And” between values parts separate entries of the source, which are not always exact repeats. Equal values may be shown once. Inconclusive results are not listed. A call without a number means that no potency is given here. The source made the active and inactive calls. Unless noted, calls come from the whole dose curve; as a rule, active = well fitted curve in the direction sought with a large enough effect; inconclusive = small, poorly fitted or top-dose-only effect, or another doubt; inactive = no such curve, though single readings can be large; an effect the other way counts as inactive or inconclusive.
Key:
[1] = NS1 protein of Zika virus - qHTS assay to identify small molecule inhibitors in human HEK 293 cells (AID 1347053); note: nearly all actives have a fitted effect of over 55% in size; note: potency is the fitted concentration of half-maximal effect
Method in brief: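 In this cell-based screen, HEK 293 cultures received compound for one hour before Zika MR766 at MOI = 0.5. NS1 was quantified 24 hours later by TR-FRET, normalized to virus-free wells and infected wells.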

[2] = target: T1, Tyrosine-protein phosphatase non-receptor type substrate 1 (Homo sapiens) + Leukocyte surface antigen CD47 (Homo sapiens) (UniProt P78324+Q08722); assay: CD47-SIRPalpha protein protein interaction - LANCE assay qHTS validation (AID 1347057; active = well fitted curve in the direction sought with a large enough effect in the signal ratio, with a control signal flat, not every such curve was filed as active; the % refers to the signal ratio; note: series mostly up to about 38 µM)
T1 sequence (P78324 whole entry, looked up, the tested form may be a part): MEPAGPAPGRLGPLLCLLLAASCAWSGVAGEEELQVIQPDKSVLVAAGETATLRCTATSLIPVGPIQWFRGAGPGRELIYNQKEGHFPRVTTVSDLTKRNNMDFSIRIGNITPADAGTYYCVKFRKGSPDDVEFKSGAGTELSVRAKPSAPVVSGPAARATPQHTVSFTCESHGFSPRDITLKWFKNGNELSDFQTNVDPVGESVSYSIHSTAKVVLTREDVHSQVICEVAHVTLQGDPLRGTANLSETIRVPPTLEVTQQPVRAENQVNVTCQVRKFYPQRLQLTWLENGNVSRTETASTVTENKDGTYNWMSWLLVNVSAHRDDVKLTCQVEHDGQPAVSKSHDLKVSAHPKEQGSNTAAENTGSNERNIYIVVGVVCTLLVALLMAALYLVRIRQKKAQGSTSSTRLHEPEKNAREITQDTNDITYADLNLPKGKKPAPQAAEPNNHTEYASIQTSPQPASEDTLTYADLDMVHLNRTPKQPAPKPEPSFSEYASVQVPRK
T1 sequence (Q08722 whole entry, looked up, the tested form may be a part): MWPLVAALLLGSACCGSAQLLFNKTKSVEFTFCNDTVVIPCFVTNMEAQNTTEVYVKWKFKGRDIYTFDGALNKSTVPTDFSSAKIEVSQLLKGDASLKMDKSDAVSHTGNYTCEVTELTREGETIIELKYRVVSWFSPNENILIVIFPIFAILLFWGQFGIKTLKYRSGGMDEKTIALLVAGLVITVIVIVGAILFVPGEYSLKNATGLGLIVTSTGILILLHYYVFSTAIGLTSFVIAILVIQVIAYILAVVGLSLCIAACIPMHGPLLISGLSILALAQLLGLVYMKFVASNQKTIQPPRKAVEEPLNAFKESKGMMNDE
Method in brief: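 Inhibition of soluble CD47/SIRPalpha ectodomain association by titrated compounds, measured as 665/615 nm time-resolved FRET ratio after sequential 30 min room-temperature incubations.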

[3] = target: T1, Tyrosine-protein phosphatase non-receptor type substrate 1 (Homo sapiens) + Leukocyte surface antigen CD47 (Homo sapiens); assay: CD47-SIRPalpha protein protein interaction - Alpha assay qHTS validation (AID 1347059);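 note: bead proximity luminescence from CD47 binding SIRPalpha after compound preincubation with SIRPalpha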
Method in brief: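 AlphaScreen signal between CD47-His (12.5 nM) and biotin-SIRPalpha (25 nM) soluble extracellular domains, bead-captured via Ni-NTA and streptavidin. Compounds, in 7-point titrations, met SIRPalpha 30 min before CD47; PBS pH 7.4 with 0.05% IGEPAL.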

[4] = target: Parathyroid hormone/parathyroid hormone-related peptide receptor (Homo sapiens) (UniProt Q03431); assay: qHTS for PTHR1 Agonists: Optimization Screen against the NCGC LOPAC library (AID 1347079);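 note: GloSensor cAMP luminescence in HEK-293 GP2 cells expressing human PTHR1 with IBMX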
Sequence of Parathyroid hormone/parathyroid hormone-related peptide receptor (Homo sapiens) (Q03431 whole entry, looked up): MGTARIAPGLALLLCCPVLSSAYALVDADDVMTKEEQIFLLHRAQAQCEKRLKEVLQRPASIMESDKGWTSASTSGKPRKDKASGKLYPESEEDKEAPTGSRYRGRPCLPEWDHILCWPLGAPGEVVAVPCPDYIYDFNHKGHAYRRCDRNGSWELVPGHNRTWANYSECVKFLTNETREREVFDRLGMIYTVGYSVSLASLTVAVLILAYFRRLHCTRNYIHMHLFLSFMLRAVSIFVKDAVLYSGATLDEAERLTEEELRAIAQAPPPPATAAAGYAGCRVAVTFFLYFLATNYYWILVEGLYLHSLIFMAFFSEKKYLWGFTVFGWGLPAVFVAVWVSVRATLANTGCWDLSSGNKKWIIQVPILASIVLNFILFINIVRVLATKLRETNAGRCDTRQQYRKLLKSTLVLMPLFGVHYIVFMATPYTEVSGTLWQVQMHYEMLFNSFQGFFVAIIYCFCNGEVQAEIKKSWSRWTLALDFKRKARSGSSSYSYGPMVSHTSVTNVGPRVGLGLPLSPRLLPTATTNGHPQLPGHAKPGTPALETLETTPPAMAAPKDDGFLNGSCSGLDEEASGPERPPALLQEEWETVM
Method in brief: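 Signal increase flags agonism. GP2 cells, derived from HEK-293, express human PTHR1 and a GloSensor cAMP construct.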

[5] = qHTS of pediatric cancer cell lines to identify multiple opportunities for drug repurposing: Primary screen for TC32 cells (AID 1347089); note: nearly all actives have a fitted effect of over 60% in size; note: potency is the fitted concentration of half-maximal effect
Method in brief: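 TC32 cells, 500-1,000/well in growth medium, compound-treated 48 h at 37 °C; viability from CellTiter-Glo luminescence. Primary screen: MIPE 11-point (0.78 nM–46 µM final), NPC 8-point (0.59 nM–46 µM final); confirmatory at 11-point dilutions.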

[6] = qHTS of pediatric cancer cell lines to identify multiple opportunities for drug repurposing: Primary screen for DAOY cells (AID 1347090); note: nearly all actives have a fitted effect of over 55% in size; note: potency is the fitted concentration of half-maximal effect
Method in brief: (§1)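 Cell viability, CellTiter-Glo luminescence; 500-1,000 cells/well, 8- or 11-point titration, 48 h compound exposure at 37 degrees C, 5% CO2. Controls: DMSO neutral, bortezomib 2.3 µM final as positive.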

[7] = qHTS of pediatric cancer cell lines to identify multiple opportunities for drug repurposing: Primary screen for SJ-GBM2 cells (AID 1347091); note: potency is the fitted concentration of half-maximal effect
Method in brief: as §1

[8] = qHTS of pediatric cancer cell lines to identify multiple opportunities for drug repurposing: Primary screen for A673 cells (AID 1347092); note: nearly all actives have a fitted effect of over 45% in size; note: potency is the fitted concentration of half-maximal effect
Method in brief: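 A673 cells (500-1,000 cells/well) were treated 48 hours at 37 degrees C with compounds at 11-point (0.78 nM to 46 µM) or 8-point (0.59 nM to 46 µM) dilutions. Viability read by CellTiter-Glo luminescence; concentration-response curves fitted.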

[9] = qHTS of pediatric cancer cell lines to identify multiple opportunities for drug repurposing: Primary screen for BT-37 cells (AID 1347094); note: potency is the fitted concentration of half-maximal effect
Method in brief: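 ATP-based luminescence (CellTiter-Glo) quantifies viability after a 48-hour exposure. Compounds are dosed across 8 or 11 final concentrations; DMSO and 2.3 µM bortezomib serve as controls.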

[10] = qHTS of pediatric cancer cell lines to identify multiple opportunities for drug repurposing: Primary screen for SK-N-MC cells (AID 1347093); note: potency is the fitted concentration of half-maximal effect
Method in brief: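 Metabolically active cells were quantified by ATP-dependent luminescence (CellTiter-Glo, 15 min at room temperature) following 48 h treatment. Cells had been plated at 500-1,000 per well and settled for 5 h beforehand.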

## Cc1cccc(C#Cc2ccccc2)n1
[1]
  Potency: inactive
[2]
  outcome: inactive
[3]
  Potency: inactive
[4]
  outcome: inactive
[5]
  Potency: inactive
[6]
  Potency: inactive
[7]
  Potency: inactive
[8]
  Potency: inactive
[9]
  Potency: inactive

## C[C@@H](N)C1CCC(C(=O)Nc2ccncc2)CC1 (stereo not given in full)
[1]
  Potency: inactive
[2]
  outcome: inactive
[3]
  Potency: inactive
[4]
  outcome: inactive
[5]
  Potency: inactive
[6]
  Potency: inactive
[7]
  Potency: 7.43 µM (active)
[9]
  Potency: inactive

## CNC[C@H](O)c1ccc(O)c(O)c1
[1]
  Potency: inactive
[2]
  outcome: inactive
[3]
  Potency: inactive
[4]
  outcome: inactive
[5]
  Potency: inactive
[6]
  Potency: inactive
[7]
  Potency: inactive
[8]
  Potency: 42.9 µM (active)
[10]
  Potency: inactive
[9]
  Potency: inactive

## O=C(O)c1cccc(-c2noc(-c3ccccc3F)n2)c1
[1]
  Potency: inactive
[5]
  Potency: inactive
[6]
  Potency: inactive
[7]
  Potency: inactive
[8]
  Potency: inactive

## C[C@@H](c1ncncc1F)[C@](O)(Cn1cncn1)c1ccc(F)cc1F
[1]
  Potency: inactive
[2]
  outcome: inactive
[3]
  Potency: inactive
[5]
  Potency: inactive
[7]
  Potency: inactive
[9]
  Potency: inactive

## CCOC(=O)C1=C(O)C(=O)N(Cc2ccccc2)C1
[1]
  Potency: inactive
[2]
  outcome: inactive
[3]
  Potency: inactive
[5]
  Potency: inactive
[6]
  Potency: inactive
[7]
  Potency: inactive
[10]
  Potency: inactive

## COc1ccccc1N1CCN(CCN(C(=O)C2CCCCC2)c2ccccn2)CC1
[1]
  Potency: inactive
[2]
  outcome: inactive
[3]
  Potency: inactive
[4]
  outcome: inactive
[5]
  Potency: inactive
[7]
  Potency: inactive
[8]
  Potency: inactive
[10]
  Potency: inactive
[9]
  Potency: inactive

## Oc1ccc(-c2nc(-c3ccc(F)cc3)c(-c3ccncc3)[nH]2)cc1
[1]
  Potency: inactive
[2]
  outcome: inactive
[3]
  Potency: inactive
[4]
  outcome: inactive
[6]
  Potency: 23.5 µM (active)
[8]
  Potency: 14.8 µM (active)
[10]
  Potency: 2.35 µM (active)
[9]
  Potency: inactive

## Nc1nc(OCc2ccccc2)c2[nH]cnc2n1
[1]
  Potency: inactive
[2]
  outcome: inactive
[3]
  Potency: inactive
[4]
  outcome: inactive
[5]
  Potency: inactive
[6]
  Potency: inactive
[8]
  Potency: 18.7 µM (active)

## O=C1c2c(O)cc(O)cc2OC(c2ccc(O)c(O)c2)C1O (stereo not given)
[1]
  Potency: inactive
[2]
  outcome: inactive
[3]
  Potency: inactive
[4]
  outcome: inactive
[5]
  Potency: inactive
[6]
  Potency: inactive
[7]
  Potency: inactive
[8]
  Potency: inactive
[10]
  Potency: 4.69 µM (active)
[9]
  Potency: inactive

## COc1cc2nc(N3CCN(C(=O)C4CCCO4)CC3)nc(N)c2cc1OC (stereo not given)
[1]
  Potency: inactive
[4]
  outcome: inactive
[5]
  Potency: inactive
[6]
  Potency: inactive
[7]
  Potency: inactive
[10]
  Potency: inactive

## Cc1nc(Nc2ncc(C(=O)Nc3c(C)cccc3Cl)s2)cc(N2CCN(CCO)CC2)n1
[1]
  Potency: inactive
[5]
  Potency: inactive
[6]
  Potency: 23.5 µM (active) and 8.41 µM (active)
[7]
  Potency: 18.7 µM (active) and 15 µM (active)
[8]
  Potency: 3.72 µM (active) and 3.35 µM (active)
[10]
  Potency: 18.7 µM (active) and 16.8 µM (active)

## NCCCCNCCCN
[1]
  Potency: inactive
[2]
  outcome: inactive
[3]
  Potency: inactive
[4]
  outcome: inactive
[5]
  Potency: inactive
[6]
  Potency: inactive
[7]
  Potency: inactive
[10]
  Potency: 3.32 µM (active)
[9]
  Potency: inactive

## Nc1nc(N)c(N=O)c(OCC2CCCCC2)n1
[1]
  Potency: inactive
[3]
  Potency: inactive
[4]
  outcome: inactive
[7]
  Potency: 9.35 µM (active)
[8]
  Potency: 7.43 µM (active)
[10]
  Potency: 3.32 µM (active)

## CN(C)C(=O)[C@H](O)[C@H](Cc1ccccc1)NC(=O)c1cc2cc(Cl)ccc2[nH]1
[1]
  Potency: inactive
[2]
  outcome: inactive
[3]
  Potency: inactive
[6]
  Potency: 7.43 µM (active)
[7]
  Potency: 4.69 µM (active)
[8]
  Potency: 5.9 µM (active)
[10]
  Potency: 1.18 µM (active)
[9]
  Potency: inactive

## O=c1c(O)c(-c2cc(O)c(O)c(O)c2)oc2cc(O)cc(O)c12
[1]
  Potency: inactive
[2]
  outcome: inactive
[3]
  Potency: inactive
[4]
  outcome: inactive
[5]
  Potency: inactive
[6]
  Potency: inactive
[7]
  Potency: inactive

## Oc1ccc2ccccc2c1SSc1c(O)ccc2ccccc12
[1]
  Potency: inactive
[2]
  outcome: inactive
[3]
  Potency: inactive
[4]
  outcome: inactive
[5]
  Potency: inactive
[8]
  Potency: 18.7 µM (active)

## CCN(CC)CCOc1ccc(Nc2ncc3cc(-c4c(Cl)cccc4Cl)c(=O)n(C)c3n2)cc1
[1]
  Potency: 0.166 µM (active)
[2]
  outcome: inactive
[3]
  Potency: inactive
[5]
  Potency: 6.58 µM (active)
[6]
  Potency: 0.187 µM (active)
[7]
  Potency: 0.418 µM (active)
[8]
  Potency: 0.118 µM (active)
[10]
  Potency: 0.105 µM (active)
[9]
  Potency: 6.11 µM (active)

## CC(C)c1ccc2c(c1)c(SC(C)(C)C)c(CC(C)(C)C(=O)O)n2Cc1ccc(Cl)cc1
[1]
  Potency: inactive
[2]
  outcome: inactive
[3]
  Potency: inactive
[4]
  outcome: inactive
[5]
  Potency: inactive
[6]
  Potency: 23.5 µM (active)
[7]
  Potency: 20.9 µM (active)
[10]
  Potency: 8.33 µM (active)
[9]
  Potency: 27.3 µM (active)

## NC(=NCc1ccccc1)NC(=O)c1nc(Cl)c(N)nc1N
[1]
  Potency: inactive
[2]
  outcome: inactive
[3]
  Potency: inactive
[4]
  outcome: inactive
[5]
  Potency: inactive
[6]
  Potency: 18.7 µM (active)
[7]
  Potency: inactive
[8]
  Potency: 5.9 µM (active)
[10]
  Potency: 1.18 µM (active)
[9]
  Potency: inactive
